PLC-gamma1 inh = blocks human PLC-gamma1 enzyme activity; P19174; hit rate 0.84% among 370,000; inhibition, % at 12.2 µM; AID 720700; purified PLC-gamma1, fluorogenic substrate, fluorescence; in the data active means inhibition above about 9.5%
ADAM10 inh = inhibitors of human ADAM10. inhibition, % at 7 µM. recombinant ADAM10, EDANS/DABCYL FRET peptide cleavage, 3 h. hit rate 0.62% among 370,000. O14672;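 active means inhibition above a per-campaign cutoff equal to the mean of compounds falling between control-based bounds plus 3 SD, cut at about 20% in these data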;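 further: 0% = DMSO wells while the 100% control is not disclosed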
KLK7 zymogen act = proKLK7 (human) activation, primary screen; P49862; purified proKLK7, EDANS-DABCYL substrate fluorescence; 100% is mature enzyme control, 0% vehicle; activation, % at 7 µM; hit rate 0.9% among 370,000;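 active means activation above the mean of all tested compounds plus 3 SD, computed per campaign excluding outliers beyond control limits, cut at about 13% in these data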
PLCb3 inh = PLC-beta3 (human) inhibition, primary screen. Q01970. Purified PLC-beta3, fluorogenic substrate, fluorescence. inhibition, % at 12.2 µM. hit rate 0.18% among 370,000. AID 720704;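 further: 0% = median of compound wells on plate and 100% = full blocker control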
Target sequence (Q01970 whole entry, looked up): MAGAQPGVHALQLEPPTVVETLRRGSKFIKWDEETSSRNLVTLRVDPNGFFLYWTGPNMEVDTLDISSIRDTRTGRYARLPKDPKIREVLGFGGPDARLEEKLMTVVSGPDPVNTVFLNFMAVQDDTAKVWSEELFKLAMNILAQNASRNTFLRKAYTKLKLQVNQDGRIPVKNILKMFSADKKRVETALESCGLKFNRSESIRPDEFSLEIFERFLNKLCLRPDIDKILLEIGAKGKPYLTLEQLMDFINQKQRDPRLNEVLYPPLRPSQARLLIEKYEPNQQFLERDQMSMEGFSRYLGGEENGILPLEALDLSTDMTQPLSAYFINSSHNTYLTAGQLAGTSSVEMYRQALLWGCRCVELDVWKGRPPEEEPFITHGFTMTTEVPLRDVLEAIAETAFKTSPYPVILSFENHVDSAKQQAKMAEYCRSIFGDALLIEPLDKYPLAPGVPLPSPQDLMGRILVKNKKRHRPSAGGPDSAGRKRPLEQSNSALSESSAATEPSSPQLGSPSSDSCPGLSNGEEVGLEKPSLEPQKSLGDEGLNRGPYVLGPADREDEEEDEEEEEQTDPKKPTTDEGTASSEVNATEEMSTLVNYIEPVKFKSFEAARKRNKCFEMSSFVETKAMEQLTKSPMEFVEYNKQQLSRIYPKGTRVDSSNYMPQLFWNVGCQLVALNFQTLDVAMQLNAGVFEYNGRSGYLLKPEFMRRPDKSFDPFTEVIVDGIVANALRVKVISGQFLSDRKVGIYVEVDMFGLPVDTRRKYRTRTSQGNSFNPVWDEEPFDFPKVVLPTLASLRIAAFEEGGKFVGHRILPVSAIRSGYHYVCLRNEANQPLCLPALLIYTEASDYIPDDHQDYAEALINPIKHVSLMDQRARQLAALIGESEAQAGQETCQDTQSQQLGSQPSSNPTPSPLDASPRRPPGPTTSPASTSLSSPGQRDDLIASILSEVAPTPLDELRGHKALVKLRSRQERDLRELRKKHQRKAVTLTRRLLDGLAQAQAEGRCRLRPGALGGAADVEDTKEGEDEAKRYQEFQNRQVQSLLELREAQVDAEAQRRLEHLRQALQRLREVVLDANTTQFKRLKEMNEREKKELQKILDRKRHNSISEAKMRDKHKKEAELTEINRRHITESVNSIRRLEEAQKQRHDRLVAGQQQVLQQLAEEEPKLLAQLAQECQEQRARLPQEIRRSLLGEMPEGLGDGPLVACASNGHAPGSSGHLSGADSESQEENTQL
ADAM17 inh = inhibits human ADAM17; P78536; recombinant ADAM17, EDANS/DABCYL FRET peptide cleavage; inhibition, % at 6.95 µM; hit rate 0.83% among 370,000; AID 720648;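 active means inhibition above the mean of compounds lying between control limits plus 3 SD, set per campaign, cut at about 8.5% in these data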;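 further: 0% = DMSO-only wells as the low control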
PLCgamma1 ctr = PLC-gamma1 inhibition, counter-screen for PLC-beta3 hits | purified PLC-gamma1, fluorogenic substrate, fluorescence | inhibition, % at 12.3 µM | AID 743258 | shares compounds with PLC-gamma1 inh | hit rate 3.1% among 3,300; in the data active means inhibition above about 9.5%
PLCb3 confirm = confirmation of human PLC-beta3 inhibitors | hit rate 1% among 3,300 | inhibition, % at 12.3 µM | shares compounds with PLC-gamma1 inh | purified PLC-beta3, fluorogenic substrate fluorescence
Starred values were filed as active, the others as inactive; nt = no result given. Shown are actives, neighbours in structure and some others; about 2.9% of the full set was active somewhere. Unless noted, no stated cut-off is given here; in the data, active means inhibition above about 11%; inactive means the rest.

SMILES	PLC-gamma1 inh	ADAM10 inh	KLK7 zymogen act	PLCb3 inh	ADAM17 inh	PLCgamma1 ctr	PLCb3 confirm
CCN(CC)CCNC(=O)C1(O)c2cc(Br)ccc2NC(=O)N1c1ccc(Cl)cc1 (stereo not drawn)	11.8*	0.3	-0.5	6.8	4.1	-4.7	-2.3
COc1cc(S(=O)(=O)N(Cc2ccco2)C2CCCC2)ccc1-n1cnnn1	0.7	2.7	0.4	-0.2	0.0	nt	nt
CCN(C(=O)COC(=O)c1ccc(C=O)cc1)c1c(N)n(Cc2ccccc2)c(=O)[nH]c1=O	18.9*	-14.0	0.1	-24.1	-9.2	0.1	-13.4
Cc1ccc(-c2cc(-c3nnc(SCC(=O)Nc4cccc5ccccc45)n3N)[nH]n2)cc1	1.2	-2.4	-0.6	-4.8	1.1	nt	nt
Cc1cc(C)nc(SCc2nnc(SCC(=O)Nc3nc(-c4ccccc4)cs3)n2-c2ccccc2)n1	11.4*	12.1	-1.2	6.8	6.1	-2.8	0.1
O=C(Nc1c(-c2ccc3c(c2)OCO3)[nH][nH]c1=O)c1ccccc1	-17.0	-145.7	-34.6	-23.8	-40.0	nt	nt
CN(C)c1ccc(CC(=O)N2CCCCC2c2cc(C(=O)Nc3cccc4c3CCCC4)no2)cc1 (stereo not drawn)	0.6	10.8	0.7	0.7	2.5	nt	nt
O=C(O)CCC(=O)Nc1ccc(Br)cn1	10.2*	-7.7	-0.5	2.9	-0.4	-4.2	-11.7
CC(C)CC(NC(=O)C1CCCN1C(=O)OC(C)(C)C)C(=O)NCC(N)=O (stereo not drawn)	7.1	8.9	0.3	13.8*	5.9	-1.6	2.3
CN(CCO)c1cccc2c1S(=O)(=O)N(Cc1cn(Cc3ccc(Cl)cc3)nn1)Cc1ccccc1O2	-1.7	-3.8	1.2	-6.5	-3.2	nt	nt
CCCCCc1c(-c2cccc(Cl)c2)ncn1CCc1ccccc1OC	10.1*	-1.0	1.4	6.5	2.1	-3.7	-2.0
CC(C)C(NC(=O)OCc1ccccc1)C(=O)NCC(=O)OC(C)(C)C (stereo not drawn)	2.3	6.5	-0.3	15.1*	7.4	8.4	2.7
Nc1nc(Cl)cc(Nc2ccccc2Cl)n1	0.4	1.5	0.4	-3.1	-0.1	nt	nt
CCCCCC(=O)N1C[C@@H](O)[C@H](n2cc(COC(=O)c3ccccc3)nn2)C[C@@H]1c1ccc(C)cc1	-1.9	1.4	0.0	5.3	3.7	nt	nt
Cn1c(C(O)c2ccc(Cl)cc2)nc(Cl)c1Cl (stereo not drawn)	11.1*	-4.3	0.3	1.7	2.1	-8.1	-1.0
COc1ccc(-c2cc(C(=O)Nc3ccc(C)c(C)c3)no2)cc1	11.5*	8.9	0.1	-2.6	1.6	-171.0	-169.2
Cc1ccccc1NC(=O)c1cc(S(=O)(=O)c2ccccc2)ccc1Cl	0.3	0.5	-0.1	7.2	-3.4	nt	nt
CCCn1c(=O)c(F)cn(Cc2ccc(OC)c([N+](=O)[O-])c2)c1=O	3.9	-0.3	0.1	12.1*	5.3	-5.1	-0.3
COc1ccc2c(=O)c(-c3ccc(OC)c(OC)c3)coc2c1	4.7	11.8	0.5	7.3	1.8	nt	nt
O=C(CSc1ccc(F)cc1)NC(=O)NCc1ccccc1	10.2*	7.2	-0.1	0.6	-0.1	-0.3	-4.4
N#CC1(NC(=O)CSc2nc3ccc([N+](=O)[O-])cc3s2)CCCCC1	0.3	0.6	0.2	-10.3	-8.7	nt	nt
COc1ccc(NC(=O)C(c2ccc(OC)cc2)N(C)C(=O)Cc2cccs2)cc1 (stereo not drawn)	-0.4	1.1	0.3	-0.2	-1.7	nt	nt
N/C(=N\NS(=O)(=O)c1ccc(Cl)cc1)c1ccccn1	10.3*	6.2	-0.1	3.4	3.9	-3.2	-2.8
OCc1ccccc1CNCc1ccccc1	2.3	0.5	-0.1	-0.1	-0.1	nt	nt
CCOC(=O)c1ccccc1NC(=O)C1CC(=O)N(C(C)(C)C)C1 (stereo not drawn)	-0.8	-3.4	0.3	-6.1	-3.9	nt	nt
SMILES	PLC-gamma1 inh	ADAM10 inh	KLK7 zymogen act	PLCb3 inh	ADAM17 inh	PLCgamma1 ctr	PLCb3 confirm
COc1ccc(N2CCN(C(=O)CNC(=O)Cc3ccccc3)CC2)cc1	10.1*	-12.3	-0.1	-11.8	-1.9	-4.8	-2.2
COc1ccc(Nc2nc(Nc3ccc(OC)cc3)nc(SC3=NCCS3)n2)cc1	12.8*	17.1	0.7	0.8	4.5	3.6	4.2
Cc1ccc(C(=O)CSc2nnnn2-c2ccccc2)o1	10.9*	9.2	0.3	-0.8	8.2	-4.6	0.5
CC(C)C[C@@]12C(=O)N(c3ccc(Br)cc3)C(=O)N1[C@H](c1ccc(Br)cc1)[C@@H]1C(=O)N(C(C)(C)C)C(=O)[C@@H]12	1.5	4.3	0.3	4.0	-1.7	nt	nt
O=C1C(NS(=O)(=O)c2cccs2)=C(N2CCOCC2)C(=O)c2ccccc21	9.8*	6.8	0.6	-2.3	1.0	-9.6	-6.4
C/C(CC(=O)Nc1ccc([N+](=O)[O-])cc1)=N\NC(=O)c1ccccc1[N+](=O)[O-]	10.7*	18.1	-0.3	4.8	3.9	0.9	2.9
Cc1ccc2nc(NC(=S)NC(=O)c3cccs3)sc2c1	0.5	-9.4	0.2	-1.9	-1.2	nt	nt
Cc1ccc(NC(=O)c2cc(-c3ccc(F)cc3)on2)cc1C	2.7	-1.4	-0.3	-2.9	-3.0	nt	nt
CCN(C[C@H]1[C@@H](c2ccc(C3=CCCC3)cc2)[C@H](CO)N1Cc1ccccn1)S(=O)(=O)c1ccccc1[N+](=O)[O-]	-4.9	-5.5	-0.3	-12.2	0.0	nt	nt
Cc1nn(-c2ccccc2)c(C)c1C=NNC(=O)CSc1nc2ccccc2n1C	-0.1	-3.8	-0.5	1.3	3.7	nt	nt
Cn1c(=O)c2c(nc(NCc3cccnc3)n2Cc2cccc(C(F)(F)F)c2)n(C)c1=O	12.0*	6.2	-0.3	5.9	3.9	-2.0	1.6
Cc1cc2c(c(=O)o1)[C@@]1(C(=O)N(C)c3ccccc31)C1=C(CCCC1=O)O2	-0.6	-1.8	1.0	-1.6	-3.4	nt	nt
COc1ccc(CCN(C)C(=O)CN2C(=O)NC3(CCCc4ccccc43)C2=O)cc1OC (stereo not drawn)	12.5*	0.5	-0.1	-4.3	8.5	-7.7	-73.6
C/C=C/C(=O)OCC(=O)Nc1ccccc1Br	9.6*	13.8	0.7	-0.2	4.5	-6.4	-1.0
Cc1cc(C(=O)CSc2n[nH]c(-c3ccccc3F)n2)c(C)n1Cc1cccs1	10.4*	10.3	0.6	3.4	5.8	-8.9	-6.6
O=C(O)c1ccc(OCc2occc2C(=O)O)cc1	12.8*	8.4	-0.1	5.0	3.1	-8.3	-6.6
COc1ccc(CN2C(=O)CCCC2(C)c2nnnn2-c2c(C)cccc2C)cc1OC (stereo not drawn)	-1.5	1.5	-0.2	-0.1	-1.0	nt	nt
Cc1ccc(NC(=S)NC2CC3CCC(C2)N3Cc2ccco2)c(C)c1 (stereo not drawn)	1.2	-1.5	-0.2	-2.1	-3.6	nt	nt
c1coc(CN2CN=C(Nc3nc4ccccc4s3)NC2)c1	9.7*	-2.3	0.0	2.7	3.4	1.1	2.7

High-throughput results as filed in PubChem BioAssay.
